Screening results: PubChem, several laboratories
Cav3 T inh – Cav3.2 calcium influx blockers – cell-based, Fluo-4 calcium fluorescence, FDSS, MLSMR library, primary screen; Cav3.2-expressing cells; active compounds read low; B-score at 10 µM; hit rate 4% among 100,000; AID 449739, 2010;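 active = single-dose well whose peak fluorescence ratio is a statistical outlier from its plate by either plate-standardised score or position-corrected B-score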
M1 antagonist – antagonists of rat M1 muscarinic receptor. Muscarinic acetylcholine receptor M1 (Rattus norvegicus), P08482. CHO-M1 cells, Fluo-4 calcium, ACh EC80 antagonist mode; active compounds read low. B-score at 10 µM. hit rate 3.4% among 64,000;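 active = calcium fluorescence response, raw or row-and-column corrected B-score, differing from the plate sample mean either way at a set confidence level, mostly lower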
PLAP activator – PLAP enzyme activators, biochemical, luminescence, HTS. activation fold at 20 µM. Alkaline phosphatase, placental type (Homo sapiens), P05187. hit rate 1.2% among 96,000. purified PLAP enzyme, luminescent substrate read-out; active compounds read high; in the data active = activation fold above about 2
M1 agonist – M1 muscarinic receptor agonists, primary screen, CHO-M1 cells, Fluo-4 calcium, agonist mode; hit rate 3% among 64,000; Muscarinic acetylcholine receptor M1; AID 626, 2007; Fluo-4 calcium fluorescence; active compounds read high; B-score at 10 µM;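 active = fluorescence rise, raw or as B-score row- and column-corrected plate score, outside the 99.7% band of its plate's samples, either direction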
M1 agonist conf – rat M1 muscarinic receptor agonists, confirmation, CHO-M1 cells, Fluo-4 calcium, duplicate retest; shares compounds with M1 agonist; Fluo-4 calcium fluorescence, agonist mode; actives lie on both sides; fluorescence change (max-min) at 10 µM; hit rate 19% among 1,700;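 active = fluorescence change differs from the solvent-only DMSO control mean at a set confidence level in both duplicate runs; inconclusive = differs from solvent-only control mean in just one of two runs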;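 note: an EC20 dose of acetylcholine follows compound addition during the same imaging run; raw fluorescence intensity difference in instrument units with no normalization to controls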
M4 ag counter – agonist activity at rat M4 receptor, confirmation, counter-screen for M1 allosteric modulator project, cell-based, agonist mode. shares compounds with M1 agonist. CHO M4/Gqi5 cells, Fluo-4 calcium fluorescence; actives lie on both sides. fluorescence change (max-min) at 10 µM. hit rate 9% among 1,700. AID 1741, 2009;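 active = fluorescence change differing from the plate's solvent-only control wells at 99.7% confidence in both duplicates, whether higher or lower; inconclusive = differs from solvent controls in only one of two duplicates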
Target sequence (P08485 whole entry, looked up): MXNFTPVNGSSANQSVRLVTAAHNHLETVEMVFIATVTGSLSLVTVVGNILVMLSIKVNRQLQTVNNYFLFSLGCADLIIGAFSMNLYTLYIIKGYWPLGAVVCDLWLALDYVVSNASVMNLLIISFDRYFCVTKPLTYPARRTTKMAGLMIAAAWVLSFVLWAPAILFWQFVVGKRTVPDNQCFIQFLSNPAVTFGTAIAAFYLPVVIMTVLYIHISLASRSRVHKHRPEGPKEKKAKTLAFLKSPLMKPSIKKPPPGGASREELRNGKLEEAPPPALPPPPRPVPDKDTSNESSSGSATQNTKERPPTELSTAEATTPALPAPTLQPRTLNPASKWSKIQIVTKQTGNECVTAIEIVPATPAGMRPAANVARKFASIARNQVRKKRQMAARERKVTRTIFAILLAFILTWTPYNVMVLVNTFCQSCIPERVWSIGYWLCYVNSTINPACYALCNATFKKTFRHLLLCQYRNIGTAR
* = called active by the depositor; u = inconclusive; x = no result given. Compounds with a hit are over-represented: about 7.6% of the library has one in this group of screens.

SMILES	Cav3 T inh	M1 antagonist	PLAP activator	M1 agonist	M1 agonist conf	M4 ag counter
CCOC(=O)c1nnn(-c2nonc2N)c1CN1CCc2ccccc2C1	-2.09	0.224	0.9	-2.65*	-26.5*	u
CCOC(=O)c1c(C)oc2c1c(C=NCC1CCCO1)c(O)c1ccccc12 (stereo not drawn)	x	0.299	0.9	2.9*	-16	6.4
O=C(NCCc1ccc(Cl)cc1)C1CCN(S(=O)(=O)N2CCCCC2)CC1	-0.00699	-0.632	1	1.88*	u	-72.4
O=C(NC(Cc1ccccc1)c1ccc2c(c1)OCCCO2)c1ccc(F)cc1 (stereo not drawn)	-1.31	x	1.8	x	x	x
O=C(c1ccccc1)N(Cc1ccc2c(c1)OCO2)Cc1nc2ccccc2c(=O)[nH]1	-0.49	-0.271	1.5	2.67*	u	-82.6
O=C(NC(Cc1c[nH]c2ccccc12)C(=O)O)c1ccco1 (stereo not drawn)	0.243	x	1.1	x	x	x
Cc1cccn2c(=O)c3cc(C(=O)NCc4ccco4)c(=N)n(CCOCCO)c3nc12	x	-0.935	x	11.7*	107*	u
COc1ccc(NC(=O)c2ccccc2NC(=O)c2ccco2)c(OC)c1	-0.418	-0.42	1.1	7.72*	u	-48.6
Cc1ccc2c(C)nc(Nc3nc(CSc4nnnn4-c4ccccc4)cc(=O)[nH]3)nc2c1	x	-0.596	2.2*	8.63*	-12.7	-19.1
COc1ccc(CNc2nc3c(c(=O)n(Cc4ccc(Br)cc4)c(=O)n3C)n2C)cc1	-2.1	-0.249	1.7	3.42*	-6.29	-8.28
CCN=C1SC(C(=O)NCCc2ccccc2)CC(=O)N1CC (stereo not drawn)	0.0178	-1.15	1.1	4.75*	u	-25.9
CCn1c(=O)n(CC)c2cc(S(=O)(=O)N3CCc4ccccc43)ccc21	-1.86	0.416	1.2	2.58*	-6.46	-35
CN(c1cccc(NC(=O)CN(c2ccc(C34CC5CC(CC(C5)C3)C4)cc2)S(C)(=O)=O)c1)S(C)(=O)=O	-2.38	x	1.1	x	x	x
CC(C)c1cc(NCC2CCCO2)n2c(nc3ccccc32)c1C#N (stereo not drawn)	0.993	x	1.5	x	x	x
COc1ccnc(CS(=O)c2nc3cc(OC(F)F)ccc3[nH]2)c1OC (stereo not drawn)	-0.0586	x	x	x	x	x
Oc1ccccc1Cn1c(-c2ccccc2O)nc2ccccc21	-2.79	0.00149	1.2	0.109	x	x
O=C(COC(=O)c1ccc(S(=O)(=O)N2CCCC2)cc1)NCc1ccccc1	0.0219	-0.491	0.8	-0.569	x	x
Cc1nc2sc3c(NCc4ccco4)ncnc3c2c2c1COC(C)(C)C2	-0.384	0.365	x	1.09	x	x
CC(C)C(c1nnnn1C1CCCCC1)N1CCCc2ccccc21 (stereo not drawn)	0.00169	x	x	x	x	x
CCOC(=O)c1cnc(-n2nc(C)cc2C)nc1Nc1ccccc1OC	0.515	x	0.8	x	x	x
O=C1c2ccccc2S(=O)(=O)c2cc(N3CCc4ccccc4C3)ccc21	-0.383	x	x	x	x	x
CC(C)c1cc(NC(=O)CSc2nnc(-c3ccccc3F)n2C)on1	0.325	-0.879	1.5	-1.49	x	x
OC(COCc1ccccc1)Cn1cnc2ccccc21 (stereo not drawn)	0.358	x	1.2	x	x	x
Cc1cc(C)c2cc(C(c3nnnn3C3CCCC3)N3CCOCC3)c(=O)[nH]c2c1 (stereo not drawn)	1.94	0.127	1.6	-1.09	x	x
COc1ccccc1OCC(O)Cn1c(Br)nc2c1c(=O)[nH]c(=O)n2C (stereo not drawn)	-0.00751	-0.124	0.9	4.03*	-11.5	-21.3
SMILES	Cav3 T inh	M1 antagonist	PLAP activator	M1 agonist	M1 agonist conf	M4 ag counter
COc1ccc2c(c1OC)C(=O)N1c3ccccc3C(=O)N(c3ccccc3F)C21 (stereo not drawn)	-2.09	0.0953	0.9	9.26*	-25.9*	-92.2*
O=C(Nc1ccccc1C(=O)N1CCN(c2ccccc2)CC1)c1ccco1	1.1	-0.00371	1.3	0.871	x	x
Cc1ccc(C2C(C#N)=C(N)Oc3nc(-c4ccccc4)[nH]c32)o1 (stereo not drawn)	-0.00611	-0.14	1	3.48*	-23.8*	-34.9
CCOc1ccc(C2C(C#N)=C(N)Oc3n[nH]c(C)c32)cc1OC(=O)C1CC1 (stereo not drawn)	0.138	1.2	1.3	4.64*	1.15	-19.3
COc1ccc(NC(=O)C2Cc3ccccc3CN2C(=O)c2ccccc2)cn1 (stereo not drawn)	-0.367	-0.622	1	16.4*	u	u
CN1CCN(C(=O)CSc2nc(-c3cccs3)cc(-c3cccs3)c2C#N)CC1	-0.47	-1.11	1.5	5.72*	-1.39	-15.5
Cc1cc(S(=O)(=O)NCC(=O)O)ccc1F	-0.261	0.242	0.9	4.95*	-12.4	-17.3
CC(=O)C1=C(C)Nc2ncnn2C1c1ccc(Cl)cc1 (stereo not drawn)	0.105	1.04	0.9	0.747	x	x
COc1ccccc1CCn1cnc2c3cc(C)ccc3n(C)c2c1=O	-2.36	-0.441	0.7	1.82*	u	-81
CC(=O)c1ccc(NC(=O)N2CCN(c3cccc(Cl)c3)CC2)cc1	-0.522	-2.8*	1.1	5.15*	u	-27.8
N=c1c(C(=O)NCc2ccc(F)cc2)cc2c(=O)n3ccccc3nc2n1CC1CCCO1 (stereo not drawn)	-2.14	-0.973	1.2	3.71*	90.2*	u
CCc1cccc(OCC(=O)Nc2ccc(S(=O)(=O)Nc3onc(C)c3C)cc2)c1	x	0.569	1.6	0.39	x	x
Cc1ccc2c(CC(=O)NC3=NCCS3)coc2c1	-0.983	1.85	0.9	-1.18	x	x
Cc1ccc(S(=O)(=O)N2CCCC2C(=O)O)s1 (stereo not drawn)	-0.0215	x	0.9	x	x	x
COc1cccc(C(c2nnnn2Cc2ccccc2)N2CCN(C3CCCC3)CC2)c1OC (stereo not drawn)	2.34	-1.73*	1.6	2.85*	-14.1	-34.8
Cc1cc2oc(=O)cc(CN3CCCCC3)c2cc1C(C)C	-4.73*	-0.0576	0.8	11*	u	-22.2
O=C(NC1CC1)c1c[nH]c2ccc(S(=O)(=O)Nc3cccc(C(F)(F)F)c3)cc2c1=O	-5.6*	0.464	1	-1.86*	-10.8	u
O=C(NCCc1cccc(Cl)c1)c1cccnc1	-1	-4.36*	1.2	10.6*	-1.46	-20.6
O=C(CC1SC(=Nc2ccccc2)N(CCCO)C1=O)Nc1ccc(Cl)cc1 (stereo not drawn)	-3.41	-0.887	1.5	4.44*	-4.55	u
CCc1c(-c2ccccc2)nc2nc(C)c(C)nn12	-1.41	0.243	1.1	46*	237*	219*
Clc1ccc(SCc2cc(Cl)nc(-c3ccccc3)n2)cc1	-1.47	x	x	x	x	x
COc1cc(CCCN2C(=O)C(=O)NC[C@@H]2C(C)O)cc(OC)c1OC (stereo partly drawn)	0.812	x	x	x	x	x
COc1ccccc1C(=O)Nc1cccc(-c2cn3ccsc3n2)c1	0.186	0.251	1.1	4.69*	u	-40.3
COC(=O)C1CCN(C(=O)C2CCCCC2)CC1	-0.0371	x	0.9	0.0099	x	x
